This is a sample that favours compounds with a hit; in the whole collection about 12% have one here.
ROMK primary = ROMK potassium channel modulators, primary screen, cell-based, thallium flux, MLSMR library | AID 1918, 2009 | ATP-sensitive inward rectifier potassium channel 1 (Homo sapiens), P48048 | B-score at 10 µM | 130,000 compounds, 2% hits | Tet-inducible ROMK, thallium flux fluorescence; actives lie on both sides;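 active means signal ratio slope over the read window, or its plate-corrected B-score, at least 3 SD from the plate mean, either direction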;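 further: B-score of the F/F0 ratio slope over 7 to 12 s after thallium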
KCC2 mod = KCC2 cotransporter modulators, thallium flux, primary screen, cell-based, HEK293 KCC2, FluoZin-2 fluorescence, MLSMR; Solute carrier family 12 member 5 (Homo sapiens), Q9H2X9; KCC2 cells, thallium flux FluoZin-2 fluorescence; B-score of Tl+ flux slope (higher = more flux/activation; lower = inhibition) at 10 µM; 190,000 compounds, 2.2% hits;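 active means thallium flux slope and its plate-corrected score both differing from the plate sample mean at a set confidence after two filtering rounds, in either direction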;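 further: slope of fluorescence scaled to starting intensity during 10 to 20 s after thallium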
Calpain2 inh = inhibitors of pig calpain II, primary screen, biochemical, fluorogenic peptide substrate, 1536-well; purified calpain II, 30 min; inhibition, % at 16 µM; 220,000 compounds, 0.37% hits;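 active means inhibition above about 50%, limit read from the data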
WT yeast gro inh = growth inhibition of WT strain, primary screen, mitochondrial fusion inhibitor project, WT and mutant strains, chemical genetic; mitochondrial fusion phenotypic screen; inhibition, % at 10 µM; 190,000 compounds, 2.1% hits; in the data active means inhibition above about 58%; tested in S. cerevisiae
L major viab = Leishmania major promastigote growth inhibition, primary screen; AID 1063, 2008; 200,000 compounds, 9% hits; Leishmania major promastigotes, resazurin fluorescence viability; inhibition, % at 10 µM; in the data active means inhibition above about 50%;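 further: promastigotes grown with compound for 44 hours at 28 °C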
Each line names hits and unclear results; the compound was inactive in the other large screens.

COc1ccc(-c2nc(-c3cccs3)c(-c3cccs3)[nH]2)cc1O	none (no result: ROMK primary)
CCN(CC)S(=O)(=O)c1cccc(C(=O)Nc2sc3c(c2C(N)=O)CCCC3)c1	WT yeast gro inh 73 (no result: ROMK primary)
CC1CCC(NC(=O)COc2ccc(C(=O)c3ccccc3)cc2)CC1 (stereo not drawn)	none
CCN(CC)CCCNC(=O)CSc1c2c(nc3cc(Cl)ccc13)CCCC2	L major viab 100
O=C1CC(C(=O)Nc2ccc(Cl)cc2)n2ncnc2N1 (stereo not drawn)	Calpain2 inh 74.2
O=C(c1cccs1)N1CCN(CCCc2ccccc2)CC1	L major viab 95.8
Cc1oc(/C=N/NS(=O)(=O)c2ccccc2)cc1Br	L major viab 63
COc1ccc(C(=O)/C=C\c2ccc(NC(=O)c3cccs3)cc2)cc1	none
Cc1cc2nc(Sc3c([N+](=O)[O-])nc(C)n3Cc3ccccc3)[nH]c2cc1C	L major viab 93 (no result: ROMK primary)
CC1=CC=CC2=NC(=O)CC(C)(C(=O)O)N12 (stereo not drawn)	none
OCCC1CN(Cc2cn[nH]c2C2CCCCC2)CCN1C1CCCCC1 (stereo not drawn)	none
O=[N+]([O-])c1cc(C(F)(F)F)cc([N+](=O)[O-])c1N1CCN(S(=O)(=O)c2ccccc2)CC1	L major viab 51
CCOc1cc(N2CCOCC2)c(OCC)cc1NC(=O)COC(=O)c1cc2ccccc2cc1O	L major viab 62.1 (no result: ROMK primary)
Cc1c(C(=O)N/N=C/c2ccc(-c3ccccc3[N+](=O)[O-])o2)sc(N)c1C#N	L major viab 71 (no result: ROMK primary)
O=C(NC(=S)N1CCCCC1)C12CC3CC(CC(C3)C1)C2	KCC2 mod 35 (no result: ROMK primary, WT yeast gro inh)
O=C(NCc1cccnc1)c1cc(Sc2ccccc2Cl)nc2ccccc12	L major viab 78
COc1ccc2cnn(-c3ccc(OC(F)(F)F)cc3)c(=O)c2c1OC	none (no result: ROMK primary, WT yeast gro inh, L major viab)
COc1ccc(C(C)(C)C)cc1NC(=O)c1cncc(Br)c1	WT yeast gro inh 75.9 (no result: ROMK primary)
COc1cccc(OC)c1OCCCN1CCOCC1	none
N#Cc1ccc2c(c1)nc1ccccn12	none (no result: ROMK primary)
O=C(Nc1nc(=S)ss1)c1ccc(Cl)cc1Cl	KCC2 mod 5 (no result: ROMK primary)
CCCCCCCCNC(C)C(O)c1ccc(SC(C)C)cc1 (stereo not drawn)	WT yeast gro inh 98.3, L major viab 100.3 (no result: ROMK primary)
CN(C)c1nc(/C=C(\C#N)C(N)=O)c(Cl)n1-c1ccc(F)cc1	none
O=C(c1cn(-c2ccccc2)nc1-c1ccncc1)n1nnc2ccccc21	none (no result: Calpain2 inh, WT yeast gro inh)
Cc1ccc(N2CC(C(=O)Oc3cccc(N4C(=O)CCC4=O)c3)CC2=O)cc1 (stereo not drawn)	KCC2 mod 7.07 (no result: ROMK primary)
COc1cc(C(=O)NC(=S)Nc2ccc([N+](=O)[O-])cc2C)cc(OC)c1OC	none (no result: ROMK primary)
O=C(Nc1cc(Sc2nc3ccccc3s2)cc([N+](=O)[O-])c1)c1ccccc1F	none (no result: ROMK primary)
Cc1nnc2n(-c3ccccc3)c(=O)c3c4c(sc3n12)COC(C(C)C)C4 (stereo not drawn)	none
CC1=NN(C(=O)COc2cc(C)ccc2C(C)C)C(O)(c2ccccc2)C1 (stereo not drawn)	none (no result: ROMK primary, WT yeast gro inh, L major viab)
CCOc1ccc(S(=O)(=O)N2CCCCC2)c(C)c1C	Calpain2 inh 57, L major viab 82
CC(=O)N1CCN(S(=O)(=O)c2cccc(C(=O)Nc3nccs3)c2)CC1	none
CCn1c2ccccc2c2nnc(SCc3ccccc3)nc21	WT yeast gro inh 58.2 (no result: ROMK primary)
O=c1ccc(NS(=O)(=O)c2ccc(Cl)cc2)cn1Cc1ccc(Cl)c(Cl)c1	none (no result: ROMK primary)
Cc1cccc(Nc2c(-c3ccc(O)cc3)nc3ncccn23)c1	none
C=CCON1C(=O)C(=O)N(OCC=C)[C@H]2CCCC[C@H]21	none (no result: ROMK primary, WT yeast gro inh, L major viab)
CCOC(=O)C1=C(C)NC(=S)NC1c1ccco1 (stereo not drawn)	none (no result: ROMK primary, WT yeast gro inh, L major viab)
CC(=O)NCCc1nc2ccccc2n1CCOc1ccccc1	none (no result: WT yeast gro inh, L major viab)
O=C(c1cc(C(=O)N2CCOCC2)c2nc3ccccc3n2c1)c1cc(Cl)cc(Cl)c1O	none (no result: ROMK primary, WT yeast gro inh, L major viab)
CCOC(=O)c1sc2nc(SC)nc(-c3ccc(Cl)cc3)c2c1N	none (no result: ROMK primary)
CC(C)CC(=O)Nc1cccc(NC(=O)CC(C)C)n1	L major viab 52
Cc1sc(NC(=O)C2C3CCC(O3)C2C(=O)O)nc1-c1ccc(CC(C)C)cc1 (stereo not drawn)	none
Cc1ccc(S(=O)(=O)Cn2nnnc2CN2CCCC3(CCCCC3)C2)cc1	none
NNc1nnnc2c1sc1nc(N3CCOCC3)c3c(c12)CCCC3	none (no result: WT yeast gro inh, L major viab)
C=CCN1C(=O)/C(=C\c2ccc(Cl)cc2)N=C1SCC(=O)NCCC	none
CCOC(=O)c1c(C)c(-c2ccccc2)n(CC(=O)NCCCN(CC)CC)c1C	L major viab 51
C=CCNC(=O)C1CCC(C(=O)NCC=C)CC1 (stereo not drawn)	none
CCOc1c(Cl)cc(CNCc2ccncc2)cc1OC	L major viab 84
COC(=O)/C(=C\c1ccc(O)cc1)c1nc2ccccc2[nH]1	none
O=C(NCCCN1CCOCC1)c1ccc(Sc2ccc(F)cc2)c([N+](=O)[O-])c1	L major viab 100.4
COc1cccc(OC)c1OCCCCN1CCCC1	WT yeast gro inh 66, L major viab 66 (no result: ROMK primary)
N#Cc1c(NCCCO)nc(NCc2ccccc2)c2c1CCN(Cc1ccccc1)C2	L major viab 59
COc1ccc(-n2c(COc3cccc4ccccc34)nnc2SCC#N)cc1	L major viab 55
C=CCn1c(SCC(=O)c2ccc(NS(=O)(=O)c3ccccc3)cc2)nnc1-c1cccs1	none
CCSc1nnc(NC(=O)CSc2nnc(CNC(=O)c3ccccc3F)o2)s1	L major viab 85
Cc1ccc(N/N=C/c2cccnc2)cc1	L major viab 75.7
COc1ccc(-n2cc(CN(C)CCO)c(-c3cccc(F)c3)n2)cc1	none (no result: ROMK primary)
COc1ccccc1NC(=O)c1cc2n(n1)C(C(F)(F)F)CC(c1ccc3c(c1)OCO3)N2 (stereo not drawn)	L major viab 61.7
CSc1nc(Oc2ccccc2)c2sccc2n1	Calpain2 inh 54 (no result: ROMK primary, KCC2 mod)
Cc1cc(C)cc(NC(=O)c2cnn(-c3ccccc3)c2C2CCNCC2)c1	none
CCC(C)NCCCCOc1cc(C)cc(C(C)C)c1 (stereo not drawn)	L major viab 91
CC(C)n1c(SCC(=O)N2c3ccccc3Sc3ccccc32)nc2c1c(=O)n(C)c(=O)n2C	L major viab 60 (no result: KCC2 mod)
O=C1CCN(S(=O)(=O)c2ccccc2)CCN1CCOCc1cccc(F)c1	none (no result: ROMK primary, WT yeast gro inh, L major viab)
CCOc1ccc(C(=O)N[C@H](C(=O)Nc2ccc(OC)c(S(=O)(=O)N3CCOCC3)c2)C(C)C)cc1	none

Screening data as filed in PubChem BioAssay.
